Source: PubChem
Only some compounds are listed: those with a hit (about 4.8% of all), similar ones and a draw of the others.
ssDAF12 agonist = activators of S. stercoralis DAF-12 nuclear receptor; HEK293 ssDAF-12/GRIP1 lit1-tk-luc reporter, luminescence; % of 3 µM dafachronic acid response; activation, % at 6.8 µM; 370,000 tested, 1% active;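 active means activation above the mean over all tested compounds plus 3 SD, cut at about 0.9% in these data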
hcDAF-12 act = H. contortus DAF-12 activation, primary screen | HEK293 hcDAF-12 lit1-tk-luc reporter, luminescence; 0% DMSO, 100% Δ7-dafachronic acid | activation, % at 6.8 µM | 370,000 tested, 1.4% active | AID 652067;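 active means activation above the mean of all tested compounds plus 3 SD, cut at about 5.5% in these data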
hgDAF-12 ag = hgDAF-12 agonism, primary luciferase screen; HEK293 GAL4-hgDAF12 UAS-luciferase reporter, agonist luminescence; normalized to butyrate control; AID 687014; 370,000 tested, 1.8% active; activation, % at 6.8 µM;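 active means activation above a cutoff set at the mean of all screened compounds plus 3 SD, cut at about 10% in these data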
DAX1 inh-1 = inhibitors of DAX1 repression of SF-1 activated StAR promoter. HEK293T StAR-luciferase reporter, SF-1/DAX-1 repression relief. inhibition, % at 6.8 µM. 370,000 tested, 1.1% active. AID 652010;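 active means inhibition above the mean over all tested compounds plus 3 SD, cut at about 3.6% in these data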;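 further: higher inhibition means more luminescence from relief of DAX-1 repression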
SMARCA2 act = SMARCA2 function activation, primary screen | 370,000 tested, 1% active | MG213 cells, MMTV-luciferase reporter, dexamethasone, overnight | activation, % at 9.1 µM; in the data active means activation above about 7.8%
DAX1 inh-2 = inhibitors of human orphan nuclear receptor DAX1 (NR0B1). P51843. HEK293 Gal4-DAX1 luciferase reporter, luminescence. inhibition, % at 6.75 µM. 340,000 tested, 0.99% active;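 active means inhibition above the mean over all tested compounds plus 3 SD, cut at about 4.2% in these data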;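 further: inhibition shows as a rise in luminescence from relieved DAX1 repression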
Target sequence (P51843 207-470 limits assumed): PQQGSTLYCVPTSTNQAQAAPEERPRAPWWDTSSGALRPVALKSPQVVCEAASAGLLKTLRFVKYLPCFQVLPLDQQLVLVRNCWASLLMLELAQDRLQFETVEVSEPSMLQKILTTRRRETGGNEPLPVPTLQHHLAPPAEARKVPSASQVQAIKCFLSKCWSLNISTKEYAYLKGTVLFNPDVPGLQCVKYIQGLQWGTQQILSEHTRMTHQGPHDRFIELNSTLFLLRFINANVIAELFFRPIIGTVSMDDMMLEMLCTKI
DAX1 conf = confirmation of human DAX1 (NR0B1) inhibitors; HEK293T StAR-promoter luciferase reporter, SF-1/DAX-1 repression; inhibition, % at 6.8 µM; AID 652134; 2,400 tested, 87% active; shares compounds with DAX1 inh-1;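 active means inhibition above the average of every tested compound plus 3 SD, cut at about 3.8% in these data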;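 further: active compounds raise luminescence by relieving repression of the StAR reporter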
SF1 AF2mut Luc = nonselective inhibitor or artifact in SF-1 mutant DAX1 counter-screen | shares compounds with DAX1 inh-1 | HEK293 StAR-luciferase, SF-1 AF2 mutant, luminescence | inhibition, % at 6.8 µM | 2,400 tested, 78% active;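 active means inhibition above the mean of all tested compounds plus 3 SD, cut at about 3% in these data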
Each line names hits and unclear results; the compound was inactive in the other large screens (follow-up assays come after a bar, where shown).

COc1ccccc1NC(=O)Nc1ccc2c(c1)CCC2	DAX1 inh-1 8.1 | DAX1 conf 6.3 | SF1 AF2mut Luc 4.9
CCN(CC)CCCn1c2c(c(SCC(=O)Nc3cccc(C)c3C)nc1=O)CCC2	DAX1 inh-1 7.2 | DAX1 conf 7.7 | SF1 AF2mut Luc 6.3
Cc1ccsc1/C=N/Nc1nc(Cl)c(Cl)cc1Cl	none
CC(=Nc1ccccc1)C1=C(O)C(Cc2cccc(F)c2)NC1=O (centres undefined)	DAX1 inh-1 6.0 | DAX1 conf 25 | SF1 AF2mut Luc inactive
CCC(=O)C1CCCN(C(=O)c2ccc3nc(-c4cccc(OC)c4)oc3c2)C1 (centres undefined)	DAX1 inh-1 7.0 | DAX1 conf 8.3 | SF1 AF2mut Luc 5.7
CCSc1nnc(NC(=O)CCN2C(=O)C3CCCCC3C2=O)s1 (centres undefined)	DAX1 inh-1 4.8 | DAX1 conf inactive | SF1 AF2mut Luc inactive
N/C(=N\OC(=O)c1ccccc1)c1ccn[nH]1	DAX1 inh-1 12 | DAX1 conf 8.2 | SF1 AF2mut Luc 4.9
COc1ccc(C(CNC(=O)c2ccc(Cl)c(NC(=O)c3cccs3)c2)N2CCCC2)cc1 (centres undefined)	DAX1 inh-1 4.8 | DAX1 conf 3.9 | SF1 AF2mut Luc inactive
COc1cc(OC)c2c(-c3cccc(-c4ccc(NC(C)=O)cc4)c3)cc(=O)oc2c1	DAX1 inh-1 4.8 | DAX1 conf 6.3 | SF1 AF2mut Luc inactive
CC(CC(=O)Nc1ccc2c(c1)c(=O)n(C)n2-c1ccccc1F)c1ccccc1 (centres undefined)	none (no result: DAX1 inh-2)
Cc1ccc(N(CC(=O)Nc2c(C)cccc2C)S(C)(=O)=O)cc1	none
O=C(NN=Cc1ccccc1Cl)c1ccccc1	hgDAF-12 ag 12, DAX1 inh-1 5.2 | DAX1 conf 14 | SF1 AF2mut Luc 6.9
Cc1ccc(S(=O)(=O)NCCC(=O)Nc2nccs2)cc1	none
Nc1ccc(-c2nc3ccccc3[nH]2)cc1	hgDAF-12 ag 11, DAX1 inh-1 5.2 | DAX1 conf 9.9 | SF1 AF2mut Luc 6.8
COc1ccccc1NC(=O)Nc1ccc2c(c1)nc(C)n2C	hgDAF-12 ag 13, DAX1 inh-1 6.0 | DAX1 conf 17 | SF1 AF2mut Luc 9.7
O=C(Nc1cccc(C(F)(F)F)c1)C1Cc2c(-c3ccccc3)ccnc2O1 (centres undefined)	none (no result: DAX1 inh-2)
O=S(=O)(NCc1cn2ccccc2n1)c1cccs1	none
Cc1ccnc(NC(=O)c2ccc(OCC3CCCO3)cc2)c1 (centres undefined)	DAX1 inh-1 6.8 | DAX1 conf 4.5 | SF1 AF2mut Luc inactive
COc1ccc(CCC[C@@H](CCC(=O)N(c2ccccc2)c2ccccc2)CCc2ccccc2)cc1	none (no result: DAX1 inh-2)
CCc1ccc(NC(=O)CN(CC(=O)Nc2ccc(CC)cc2)CC(C)O)cc1 (centres undefined)	none
Cc1ccc(NC(=O)C(=O)NCCCN2CCCC2=O)cc1	hgDAF-12 ag 12, DAX1 inh-1 6.5 | DAX1 conf 9.7 | SF1 AF2mut Luc 6.5
O=C(c1ccc2oc(CCCc3ccccc3)nc2c1)N1CCCC1	ssDAF12 agonist 1.0, hcDAF-12 act 5.8, hgDAF-12 ag 11, DAX1 inh-1 9.0 | DAX1 conf 9.5 | SF1 AF2mut Luc 6.9
COc1ccc(C(=O)n2c(SC)nc3cc4c(cc32)OCCO4)cc1	none
CN(C)CCCn1c(=O)n(CCc2ccccc2)c(=O)c2c3c(sc21)CCCCC3	none
Cc1cccc(C)c1OCc1cc(C(=O)N2CCC(C3CCCCC3)C2)no1 (centres undefined)	DAX1 inh-1 4.7 | DAX1 conf 5.0 | SF1 AF2mut Luc 4.0
O=C(c1cccs1)N1CCN(C(=O)c2cn(-c3ccccc3)nc2-c2ccccc2)CC1	DAX1 inh-1 7.7 | DAX1 conf 5.8 | SF1 AF2mut Luc 3.4
O=C(Nc1cccc(C(F)(F)F)c1)O[C@@H]1CC[C@@]23CCCN2C(=O)CCC[C@H]3C1	none (no result: DAX1 inh-1, SMARCA2 act, DAX1 inh-2)
O=C(Oc1coc(CSc2ncccn2)cc1=O)c1ccc([N+](=O)[O-])cc1	none (no result: DAX1 inh-1, SMARCA2 act, DAX1 inh-2)
CCCC(=O)N1CCCC(c2nc(-c3cccc(OC)c3)no2)C1 (centres undefined)	hgDAF-12 ag 12, DAX1 inh-1 4.6, DAX1 inh-2 4.7 | DAX1 conf 12 | SF1 AF2mut Luc 5.7
N/C(=N\OC(=O)c1cccc(Cl)c1)c1ccncc1	none
CC(=O)c1c(C)[nH]c(C(=O)OCC(=O)Nc2ccc(C)cc2[N+](=O)[O-])c1C	none
CCN(Cc1ccccc1)C(=O)CCS(=O)(=O)c1ccc2c(c1)n(C)c(=O)c(=O)n2C	none
Cc1ccc(-c2csc(/C(C#N)=C(\O)CCl)n2)cc1	hgDAF-12 ag 12, DAX1 inh-1 5.1 | DAX1 conf inactive | SF1 AF2mut Luc inactive
COc1cccc(C(NC(C)=O)c2nc(-c3ccc(F)cc3OC)cs2)c1 (centres undefined)	DAX1 inh-1 5.8 (no result: DAX1 inh-2) | DAX1 conf 6.6 | SF1 AF2mut Luc 3.3
O=C(CN1CSCC1=O)N1CCN(S(=O)(=O)c2cccc(F)c2)CC1	none
Cc1ccc(S(=O)(=O)N(C)CC(=O)Nc2cc(C)ccn2)cc1	hgDAF-12 ag 10, DAX1 inh-1 4.6 | DAX1 conf 6.8 | SF1 AF2mut Luc 5.2
Cc1cccc(Sc2nc(-c3ccccc3)ncc2C(=O)O)c1	none
COc1ccc(/C=C/c2cc(C(=O)O)c3ccccc3n2)cc1	ssDAF12 agonist 1.0, hcDAF-12 act 6.0, hgDAF-12 ag 13, DAX1 inh-1 4.5 | DAX1 conf 9.8 | SF1 AF2mut Luc 3.2
CN1CCN(CCCNC(=O)CCN2C(=O)COc3ccccc32)CC1	none
CCOc1ccc(Cl)cc1-c1cc(C(=O)Nc2ccc(C(C)C)cc2)[nH]n1	none (no result: DAX1 inh-2)
Cc1ccc(NC(=O)C(C)OC(=O)Cc2c[nH]c3ccccc23)cc1 (centres undefined)	none
O=C1/C(=C/c2cccs2)CCC/C1=C\c1cccs1	hcDAF-12 act 6.2, hgDAF-12 ag 12, DAX1 inh-1 6.8 | DAX1 conf 13 | SF1 AF2mut Luc 11
COc1cc(SC)ccc1C(=O)Nc1ccc(Cl)cn1	hgDAF-12 ag 12, DAX1 inh-1 5.3 | DAX1 conf inactive | SF1 AF2mut Luc inactive
CCOc1ccc2nc(SC3CC(=O)N(c4ccc(C)cc4)C3=O)sc2c1 (centres undefined)	none
CCc1nnc(NC(=O)c2cc(C)oc2C)s1	DAX1 inh-1 9.5 | DAX1 conf 7.9 | SF1 AF2mut Luc 5.6
COc1ccc(-c2nc3ccc(C)cn3c2NCc2ccc3c(c2)OCO3)cc1	none
